The values that follow come from PubChem BioAssay (EPA / NIEHS).

Read-out in experiment [1]: Monokine induced gamma interferon (MIG), CXCL9 (gene 4283)
The experiment in a line: BSK_3C_MIG: BioMAP Diversity Plus: 3C Assay for Monokine induced gamma interferon (MIG) Biomarker Activity (AID 2283021). Conditions: primary human endothelial cells (HUVEC); actives raise or lower the signal. The method, boiled down: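 ELISA-measured MIG in dosed HUVEC 3C cultures at 24 h, analysed by bidirectional fitting with DMSO defining baseline activity.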

Experiment [2] deals with human Vitamin D Receptor (VDR), VDR (gene 7421) (UniProt P11473). Description: ATG_VDR_TRANS: Attagene TRANS-FACTORIAL HepG2 Assay for human Vitamin D Receptor (VDR) (AID 2283022; active = hit-call score of the fitted dose curve at least 0.9, where 1 is the maximum). The method, boiled down: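 Multiplexed TRANS reporter in HepG2; 24 h treatment; reporter mRNA by RT-PCR plus capillary electrophoresis; upregulation scored relative to DMSO.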
Sequence of human Vitamin D Receptor (VDR), VDR (gene 7421) (P11473 whole entry, looked up): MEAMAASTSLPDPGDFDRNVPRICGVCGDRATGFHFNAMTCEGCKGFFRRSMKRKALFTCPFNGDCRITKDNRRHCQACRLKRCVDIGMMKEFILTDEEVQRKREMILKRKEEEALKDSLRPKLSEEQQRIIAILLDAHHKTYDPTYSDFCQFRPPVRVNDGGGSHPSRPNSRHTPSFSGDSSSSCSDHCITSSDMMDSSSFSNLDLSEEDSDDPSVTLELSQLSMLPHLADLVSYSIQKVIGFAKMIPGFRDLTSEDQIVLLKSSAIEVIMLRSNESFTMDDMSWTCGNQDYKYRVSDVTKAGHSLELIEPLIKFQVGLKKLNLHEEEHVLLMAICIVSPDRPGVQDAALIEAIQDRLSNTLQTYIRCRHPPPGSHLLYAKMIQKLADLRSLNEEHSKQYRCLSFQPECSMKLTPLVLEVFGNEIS
A short description of experiment [3]: BSK_3C_SRB: Viability Assessment in the BioMAP Diversity Plus: 3C Assay (AID 2283023).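 Note: cells read 24 h after compound dosing; fitted both ways against DMSO so a hit may be signal rise or drop.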 The settings on record: primary human endothelial cells (HUVEC). The method, boiled down:
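Overt cytotoxicity is gauged in parallel confluent HUVEC cultures by SRB total-protein staining at the time of biomarker measurement, 24 h after dosing. Gain or loss of signal is fitted versus DMSO.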

Read-out in experiment [4]: Matrix Metallopeptidase 1 (MMP1), MMP1 (gene 4312)
The experiment in a line: BSK_BE3C_MMP1: BioMAP Diversity Plus: BE3C Assay for Matrix Metallopeptidase 1 (MMP1) Biomarker Activity (AID 2283024). Conditions: primary human bronchial epithelial cells; actives raise or lower the signal. The method, boiled down:
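In this multiplexed primary-cell system, human bronchial epithelium received chemicals for 24 h before an ELISA for MMP1. Values reflect bidirectional fits normalised to the DMSO baseline.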

Experiment [5] can be described thus: BSK_3C_Vis: BioMAP Diversity Plus: 3C Assay for Morphology Visualization (AID 2283025).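 For AC50: light microscopy image of cell morphology used as background control.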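 Note: fitted both ways so gain or loss versus DMSO counts.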 Conditions: primary human endothelial cells (HUVEC). The method, boiled down:
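Light-microscopy morphology readout, 24 h exposure, human primary umbilical vein endothelium; analysed relative to DMSO with bidirectional fitting.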

Read-out in experiment [6]: Pselectin, SELP (gene 6403)
The experiment in a line: BSK_4H_Pselectin: BioMAP Diversity Plus: 4H Assay for Pselectin Biomarker Activity (AID 2283026). The settings on record: primary human endothelial cells (HUVEC); actives raise or lower the signal. The method, boiled down: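 Bidirectional fits against DMSO gave the endpoint. Cells: primary human umbilical vein endothelium, chemical-treated for 24 h before ELISA detection of P-selectin.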

A short description of experiment [7]: BSK_4H_SRB: Viability Assessment in the BioMAP Diversity Plus: 4H Assay (AID 2283027).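 For AC50: curves fitted both ways versus DMSO so AC50 may be loss or gain.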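 Note: cells exposed to compound for 24 h before staining.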 Conditions: primary human endothelial cells (HUVEC). Summed up:
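HUVEC, 24 h post-dose; 10% TCA fix, 0.1% SRB stain, A560 nm. Total protein = overt cytotoxicity, parallel to biomarker read. Bidirectional fit vs DMSO baseline.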

Experiment [8] is described as follows: BSK_BE3C_SRB: Viability Assessment in the BioMAP Diversity Plus: BE3C Assay (AID 2283028). The settings on record: primary human bronchial epithelial cells. The method, boiled down: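 SRB total-protein staining (0.1%, after TCA fixation) of chemically dosed human bronchial epithelial primary cells at 24 h; DMSO serves as the negative control for bidirectional curve fitting.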

Read-out in experiment [9]: Thrombomodulin, THBD (gene 7056)
Description: BSK_3C_Thrombomodulin: BioMAP Diversity Plus: 3C Assay for Thrombomodulin Biomarker Activity (AID 2283029). Conditions: primary human endothelial cells (HUVEC); actives raise or lower the signal. The method, boiled down: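 In a multiplexed primary-cell system, human umbilical vein endothelium received chemical and was assayed 24 h later for thrombomodulin by ELISA. Parallel cultures were SRB-stained (0.1% SRB after 10% TCA fixation, read at 560 nm) to flag cytotoxicity.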

Read-out in experiment [10]: Urokinase-type plasminogen activator receptor (uPAR), PLAUR (gene 5329)
The experiment in a line: BSK_4H_uPAR: BioMAP Diversity Plus: 4H Assay for Urokinase-type plasminogen activator receptor (uPAR) Biomarker Activity (AID 2283030). The settings on record: primary human endothelial cells (HUVEC); actives raise or lower the signal. The method, boiled down:
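Endpoint derived via bidirectional curve fitting against DMSO baseline; readout was ELISA detection of uPAR on umbilical vein endothelial cells at 24 h post-treatment, with SRB-stained parallel cultures assessing cytotoxicity.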

Read-out in experiment [11]: Vascular endothelial growth factor receptor 2 (Homo sapiens) (UniProt P35968)
The experiment in a line: BSK_4H_VEGFRII: BioMAP Diversity Plus: 4H Assay for Vascular endothelial growth factor receptor 2 (VEGFR2) Biomarker Activity (AID 2283031).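 For AC50: cell-surface VEGFR2 protein level quantified by ELISA.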 Conditions: primary human endothelial cells (HUVEC); actives raise or lower the signal. The method, boiled down:
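In this multiplexed HUVEC system, biomarker ELISA was performed after 24 h chemical exposure. Parallel SRB staining (TCA fixation, 560 nm) tracked cytotoxicity; DMSO served as baseline.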

Read-out in experiment [12]: Human Leukocyte Antigen - DR isotype (HLADR), HLA-DRA (gene 3122)
The experiment in a line: BSK_BE3C_HLADR: BioMAP Diversity Plus: BE3C Assay for Human Leukocyte Antigen - DR isotype (HLADR) Biomarker Activity (AID 2283032). Conditions: primary human bronchial epithelial cells; actives raise or lower the signal. The method, boiled down:
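BioMAP BE3C format: human bronchial epithelium, 24 h compound treatment, ELISA detection of HLA-DR, with bidirectional analysis relative to DMSO.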

Read-out in experiment [13]: Vascular cell adhesion molecule 1 (VCAM1), VCAM1 (gene 7412)
Description: BSK_4H_VCAM1: BioMAP Diversity Plus: 4H Assay for Vascular cell adhesion molecule 1 (VCAM1) Biomarker Activity (AID 2283033).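 For outcome: cell-surface VCAM-1 protein measured by ELISA.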 The settings on record: primary human endothelial cells (HUVEC); actives raise or lower the signal. Summed up:
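In this human endothelial (HUVEC) system, biomarker ELISA was run 24 h after compound addition, and total protein in parallel wells was assessed by SRB at 560 nm; DMSO served as negative control.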

Read-out in experiment [14]: Interferon-gamma inducible Protein 10 (IP10), CXCL10 (gene 3627)
Description: BSK_BE3C_IP10: BioMAP Diversity Plus: BE3C Assay for Interferon-gamma inducible Protein 10 (IP10) Biomarker Activity (AID 2283034). The settings on record: primary human bronchial epithelial cells; actives raise or lower the signal. The method, boiled down: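 BE3C cells (human bronchial epithelial, primary); 24 h exposure; ELISA for IP-10; DMSO-referenced bidirectional fit.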

Read-out in experiment [15]: Monokine induced gamma interferon (MIG), CXCL9 (gene 4283)
Description: BSK_BE3C_MIG: BioMAP Diversity Plus: BE3C Assay for Monokine induced gamma interferon (MIG) Biomarker Activity (AID 2283035).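 Note: MIG protein measured by ELISA in BE3C cultures after 24 h of dosing.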 Conditions: primary human bronchial epithelial cells; actives raise or lower the signal. The method, boiled down:
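Dose cells (human primary bronchial epithelial), incubate 24 h, quantify MIG by ELISA, then fit concentration–response in both directions relative to DMSO control.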

Read-out in experiment [16]: Transforming growth factor beta 1 (TGFb1), TGFB1 (gene 7040)
Description: BSK_BE3C_TGFb1: BioMAP Diversity Plus: BE3C Assay for Transforming growth factor beta 1 (TGFb1) Biomarker Activity (AID 2283036;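 note: TGF-b1 protein level measured by ELISA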). The settings on record: primary human bronchial epithelial cells; actives raise or lower the signal. Summed up: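 TGF-b1 measured via ELISA, 24 h after chemical dosing of human bronchial epithelial cells (BE3C). Overt cytotoxicity assessed in parallel by SRB (0.1%, TCA-fixed, 560 nm); analysis bidirectional relative to DMSO.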

Read-out in experiment [17]: Plasminogen activator inhibitor-1 (PAI1), SERPINE1 (gene 5054)
Description: BSK_BE3C_PAI1: BioMAP Diversity Plus: BE3C Assay for Plasminogen activator inhibitor-1 (PAI1) Biomarker Activity (AID 2283037). The settings on record: primary human bronchial epithelial cells; actives raise or lower the signal. Summed up:
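In this multiplexed primary-cell system, bronchial epithelial cells receive test chemical and are sampled at 24 h. PAI-1 is read by ELISA, with DMSO serving as negative control for bidirectional fitting.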

Read-out in experiment [18]: urokinase plasminogen activator (uPA), PLAU (gene 5328)
The experiment in a line: BSK_BE3C_uPA: BioMAP Diversity Plus: BE3C Assay for urokinase plasminogen activator (uPA) Biomarker Activity (AID 2283038).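 Note: uPA protein level quantified by ELISA in cell cultures; uPA read one day after compound addition.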 The settings on record: primary human bronchial epithelial cells; actives raise or lower the signal. Summed up: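 Using confluent primary human lung bronchial epithelial cultures, we dosed chemicals, waited 24 h, then ran a uPA ELISA, fitting bidirectionally against DMSO.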

Read-out in experiment [19]: Urokinase-type plasminogen activator receptor (uPAR), PLAUR (gene 5329)
Description: BSK_BE3C_uPAR: BioMAP Diversity Plus: BE3C Assay for Urokinase-type plasminogen activator receptor (uPAR) Biomarker Activity (AID 2283039).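 For outcome: uPAR protein level measured by ELISA on the cells; cells exposed to compound for one day before measurement.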 The settings on record: primary human bronchial epithelial cells; actives raise or lower the signal. The method, boiled down: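 Chemically treated human bronchial epithelial cells (lung primary) are assayed for uPAR by ELISA after 24 h, with data fitted in both directions using DMSO as negative control.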

Read-out in experiment [20]: Interleukin-6 (IL6), IL6 (gene 3569)
The experiment in a line: BSK_CASM3C_IL6: BioMAP Diversity Plus: CASM3C Assay for Interleukin-6 (IL6) Biomarker Activity for (AID 2283040). The settings on record: primary human coronary artery smooth muscle cells; actives raise or lower the signal.

SMILES strings stand for the structures. Records with an inconclusive call do not appear. Active and inactive are the calls of the source. Rule for the calls, unless noted: active = hit-call score of the fitted dose curve at least 0.9, where 1 is the maximum; inactive = score below 0.9.

As usually defined, the AC50 is the midpoint of the concentration-response curve, whichever way the signal moves. Turning to `BrC1CCC(Br)C(Br)CCC(Br)C(Br)CCC1Br` (stereo not drawn), the outcome in experiment [1], in experiment [2], in experiment [8], in [9], in experiment [15] and in experiment [16] was inactive. Moreover, the outcome in experiment [17], in experiment [18], in [19] and in experiment [20] was inactive. The half-maximal activity concentration (AC50) in [3] is 4.73 µM (active); in [4] it was 1.16 µM (active); in experiment [5], 8.03 µM (active); in experiment [6] it was 2.57 µM (active); in experiment [7], 4.73 µM (active); in [10] it was 4.6 µM (active). Moreover, the half-maximal activity concentration (AC50) in experiment [11] is 2.62 µM (active); in experiment [12] it was 1.49 µM (active); in [13], 2.95 µM (active); in [14] it was 1.55 µM (active).
As for `CC(C)c1ccc(C(C)C)cc1`, the result in experiment [1], in experiment [2], in experiment [4], in experiment [8], in experiment [9] and in [15] was inactive. For the same compound, the outcome in [16], in experiment [17] and in experiment [18] was inactive. The AC50 in [3] is 30.5 µM (active); in [5], 37.8 µM (active); in experiment [6] it was 31 µM (active); in experiment [7], 30.7 µM (active); in experiment [10], 30.9 µM (active); in experiment [11] it was 33.3 µM (active). Also, the AC50 in [12] was 30.8 µM (active); in experiment [13], 35.1 µM (active); in experiment [14], 30.9 µM (active); in [19], 20 µM (active); in [20] it was 20 µM (active).
For `CCCCCCCCC=O`, the result in [1], in experiment [2], in [3], in experiment [4], in [5] and in experiment [6] was inactive. Moreover, the result in [7], in experiment [8], in [9], in experiment [10], in experiment [11] and in experiment [12] was inactive. Further, the outcome in experiment [13], in experiment [14], in experiment [15], in experiment [16], in [17] and in experiment [18] was inactive. Besides, the outcome in experiment [19] and in experiment [20] was inactive.
With `COc1cc(C=O)ccc1OC(=O)C(C)C`, the result in experiment [1], in experiment [2], in [3], in [4], in experiment [6] and in experiment [7] was inactive. Moreover, the result in experiment [8], in experiment [9], in experiment [10], in experiment [11], in [12] and in experiment [13] was inactive. For the same compound, the outcome in experiment [14], in experiment [15], in experiment [17], in experiment [18], in experiment [19] and in experiment [20] was inactive.
As to `CCCCC(CC)COC(=O)/C=C\C(=O)OCC(CC)CCCC` (stereo not drawn), the outcome in [1], in experiment [2], in [3], in [4], in [5] and in experiment [6] was inactive. The result in experiment [7], in experiment [8], in experiment [9], in [10], in experiment [11] and in experiment [12] was inactive. In addition, the outcome in experiment [13], in experiment [14], in experiment [15], in [16], in experiment [17] and in experiment [18] was inactive. Besides, the outcome in experiment [19] and in experiment [20] was inactive.
As to `c1ccc2sc(SN(C3CCCCC3)C3CCCCC3)nc2c1`, the result in [1], in experiment [2], in experiment [7], in [8], in experiment [9] and in experiment [10] was inactive. Also, the outcome in experiment [12], in [15], in [16], in experiment [17], in [18] and in experiment [19] was inactive. Besides, the outcome in [20] was inactive. Also, the AC50 in experiment [3] was 6.8 µM (active); in [4], 6.54 µM (active); in [5], 8.8 µM (active); in [6], 5.21 µM (active); in experiment [11], 5.07 µM (active); in experiment [13], 5.45 µM (active). In addition, in experiment [14], the AC50 is 2.67 µM (active).
